In the library only some 27% were active in any assay of this set; here they are far more common.
CYP2C19 inh: blocks human cytochrome P450 2C19. P33261. CYP2C19 Supersomes, luciferin-H EGE luminescence, 30 min. inhibition, % at 5 µM. actives 21% (n = 96,000). AID 778;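 active = CYP2C19 inhibition above a set limit at 5 µM in the primary screen, cut at about 50% in these data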;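 also: plate controls were negative control wells for no effect and 2.5 mM tranylcypromine positive control for full effect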
CYP2C9 activ: increases human cytochrome P450 2C9 activity; activation factor at 5 µM; actives 1.4% (n = 96,000); recombinant CYP2C9, luciferin-H conversion, luminescence; active compounds read high; factor 1 = untreated enzyme, 0 = blocked; AID 1024;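 active = activation factor of 2 or more for CYP2C9 at a 5 µM dose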;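 also: 0 = sulfaphenazole-blocked wells and 1 = vehicle-only wells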
Target sequence (P11712 whole entry, looked up): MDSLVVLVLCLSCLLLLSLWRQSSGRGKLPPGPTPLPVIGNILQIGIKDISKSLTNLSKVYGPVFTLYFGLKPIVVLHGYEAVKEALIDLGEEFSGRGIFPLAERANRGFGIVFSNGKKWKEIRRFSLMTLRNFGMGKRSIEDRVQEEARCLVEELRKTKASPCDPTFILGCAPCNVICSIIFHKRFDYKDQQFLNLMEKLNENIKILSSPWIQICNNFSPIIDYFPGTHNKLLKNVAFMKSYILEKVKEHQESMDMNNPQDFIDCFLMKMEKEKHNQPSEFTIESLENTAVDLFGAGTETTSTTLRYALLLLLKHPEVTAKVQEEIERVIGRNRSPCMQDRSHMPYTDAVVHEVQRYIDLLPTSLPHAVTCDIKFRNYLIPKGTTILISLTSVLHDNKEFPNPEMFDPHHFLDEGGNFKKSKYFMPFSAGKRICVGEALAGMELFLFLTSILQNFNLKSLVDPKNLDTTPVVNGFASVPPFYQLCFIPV
sEH act: soluble epoxide hydrolase (human) activation | purified human sEH enzymatic activity, activator screen | activation, % at 2 µM | actives 0.04% (n = 91,000) | AID 717; in the data active = activation above about 37%
CYP2C19 activ: cytochrome P450 2C19 (human) activation; 96,000 tested, under 10 active; P33261; AID 1025; activation factor at 5 µM; recombinant CYP2C19, luciferin-H EGE luminescence; active compounds read high; 0 = fully inhibited enzyme, 1 = untreated enzyme;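 active = activation factor of at least 2 at 5 µM in the primary screen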;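 also: 0 = wells with 2.5 mM tranylcypromine and 1 = vehicle-only wells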
sEH inhibitor: soluble epoxide hydrolase (human) inhibition | P34913 | recombinant human sEH enzymatic activity assay | inhibition, % at 2 µM | actives 0.34% (n = 91,000) | AID 707; in the data active = inhibition above about 80%
CYP2C9 inhib: inhibitors of human CYP2C9; P11712; CYP2C9 Supersomes, luciferin-H conversion, luminescence; inhibition, % at 5 µM; actives 20% (n = 96,000);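 active = blocking of liver enzyme CYP2C9 beyond about 50% at 5 µM, limit read from the data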
* = called active by the depositor; x = no result shown.

SMILES	CYP2C19 inh	CYP2C9 activ	sEH act	CYP2C19 activ	sEH inhibitor	CYP2C9 inhib
CCCCCOC(=O)c1ccc(NC(=O)c2ccco2)cc1	80*	0.1	-11	0.2	11	94*
CCOC(=O)c1c(-c2ccc(C)o2)csc1NC(=O)CSc1nnnn1-c1ccccc1	80*	0	-10	0.2	10	96*
CCOc1ccccc1Nc1nnc(SCC(=O)N2CCCC2)s1	4	2.3*	18	1	-17	-130
CC(=O)N1CCN(C(=O)Cn2c(=O)oc3ccccc32)CC1	8	0.9	6	0.9	-2	9
CCOC(=O)/C(=C\Nc1ccccc1C(F)(F)F)Sc1ncc(C(F)(F)F)cc1Cl	59*	0.2	3	0.4	-3	82*
COC(=O)c1ccc(CSc2nnnn2C)o1	29	0.9	x	0.7	x	7
COC1(OC)N=C(N)C2(C#N)C(c3cccc(Oc4ccccc4)c3)C12C#N (configuration not stated)	59*	0.4	5	0.4	-5	56*
COCCN(C(=O)Nc1ccc(OC)cc1OC)C1CCN(C(C)=O)CC1	-11	1	10	1.1	-12	1
CCCN1CCN(CCCNC(=O)c2cc3c(=O)n(C)c4ccccc4c3n2C)CC1	-14	0.3	x	1.1	x	67*
COCCNC(=O)CC(c1ccccc1)c1ccccc1	52*	0.6	-6	0.5	8	36
COc1ccc(NC(=O)CN2CCN(S(=O)(=O)c3ccc(Cl)cc3)CC2)cc1	81*	0.8	0	0.2	0	22
CCOCC(=O)Nc1nc2ccc(OC)cc2s1	40	0.6	1	0.6	-2	45
CCC(c1nnnn1Cc1ccco1)N1CCN(c2cc(Cl)ccc2C)CC1 (configuration not stated)	19	0.4	2	0.8	0	59*
CCOC(=O)C1=C(c2ccccc2)NC(SCC(N)=O)=C(C#N)C1c1cccnc1 (configuration not stated)	68*	0.4	0	0.3	3	63*
CC1Cc2ccccc2N1C(=O)Cn1c(=O)oc2cc(S(=O)(=O)NC3CCCC3)ccc21 (configuration not stated)	31	0.3	-10	0.7	9	69*
Cc1ccc(-n2nnnc2SCC(=O)N2CCc3ccccc3C2)cc1	x	x	-2	x	0	x
O=C(CN1CCN(c2ccccc2)CC1)Nc1ccc(Oc2ccccc2)cc1	1	0.8	-11	1	9	17
Cc1ccc(S(=O)(=O)Nc2ccc(S(=O)(=O)N3CCCC3)cc2)cc1	68*	0	8	0.3	-8	98*
CCOc1ccc(C(=O)NCC2CCCO2)cc1 (configuration not stated)	-8	1.1	-8	1.1	8	-5
Nn1c(CSc2nc3ccccc3o2)nnc1CSc1nc2ccccc2o1	72*	0.3	-8	0.3	8	66*
O=C(c1ccco1)N1CCN(S(=O)(=O)c2ccc(F)cc2)CC1	53*	0.9	7	0.5	-4	14
CC1(C)CC2CC(C)(CN2C(=O)Cc2ccccc2)C1 (configuration not stated)	x	x	-12	x	14	x
CCOC(=O)Cc1csc(NC(=O)CSc2ncnc3c2cnn3-c2ccccc2Cl)n1	70*	0.1	-2	0.3	4	90*
CC(=O)Nc1ccc(-c2nnc(SCc3c(C)cc(C)cc3C)n2C)cc1	2	0.8	9	1	-7	15
c1ccc(C(c2c[nH]c3ccccc23)c2c[nH]c3ccccc23)nc1	54*	0.1	-2	0.5	3	95*
SMILES	CYP2C19 inh	CYP2C9 activ	sEH act	CYP2C19 activ	sEH inhibitor	CYP2C9 inhib
Cc1ccc(C(=O)OCC(=O)Nc2sc3c(c2C#N)CCCC3)cc1NC(=O)c1ccco1	34	0.1	-6	0.7	7	91*
CC(C)N(Cc1nc(-c2ccccc2)no1)C(=O)Cc1ccccc1	89*	0.3	x	0.1	x	71*
O=C(CCNS(=O)(=O)c1ccc(Cl)cc1)NCc1cccnc1	44	0.8	0	0.6	-2	24
O=[N+]([O-])c1ccc(N2CCCCC2)cc1N1CCOCC1	28	0.7	7	0.7	-9	30
COC(=O)c1nc2n(n1)C(c1ccccc1OC)C1=C(CCCC1=O)N2 (configuration not stated)	8	1	x	0.9	x	4
CCCCn1c2nc3ccccc3nc2c2c(=O)n(CCC)cnc21	16	0.8	-5	0.8	3	25
Cc1ccc(C2C(C#N)=C(N)SC(N)=C2C#N)cc1	24	0.5	x	0.8	x	48
